# From the supplement of paper PMC12282887
# ± gives the standard deviation of the averaged measurements.
# How the values were obtained:
# Assay in all cases: promoter activity interaction Z-score (Lux/OD deviation from empty-vector control); higher = stronger promoter induction by the compound
# [1] = system: E. coli BW25113 acrABp lux reporter
# Procedure, shortened: (§1)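 E. coli BW25113 (wild type or marA, soxS or rob deletion) carrying low-copy luxCDABE promoter reporters grew in 40 µl LB Lennox in 384-well plates at 37°C. Each compound was tested at four 1:2 dilutions in biological duplicates. OD600 and luminescence were read every 30 min for 12 h. Areas were taken over 0–8 h (wild type) or 1–9 h (mutants), and wells below 10% of median growth area were removed. The score is the Z-transformed residual of growth-normalised luminescence fitted against the empty-vector control.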
# [2] = system: E. coli BW25113 marRABp lux reporter
# Procedure, shortened: as §1
# [3] = system: E. coli BW25113 micFp lux reporter
# Procedure, shortened: as §1
# [4] = system: E. coli BW25113 ompFp lux reporter
# Procedure, shortened: as §1
# [5] = system: E. coli BW25113 robp lux reporter
# Procedure, shortened: as §1
# [6] = system: E. coli BW25113 soxSp lux reporter
# Procedure, shortened: as §1
# [7] = system: E. coli BW25113 tolCp lux reporter
# Procedure, shortened: as §1
# [8] = 28.4 µg/ml, genetic background: wild type
# [9] = 28.4 µg/ml, genetic background: ΔmarA
# [10] = 28.4 µg/ml, genetic background: Δrob
# [11] = 28.4 µg/ml, genetic background: ΔsoxS
# [12] = 56.8 µg/ml, genetic background: wild type
# [13] = 56.8 µg/ml, genetic background: ΔmarA
# [14] = 56.8 µg/ml, genetic background: Δrob
# [15] = 56.8 µg/ml, genetic background: ΔsoxS
# [16] = 113.7 µg/ml, genetic background: wild type
# [17] = 113.7 µg/ml, genetic background: ΔmarA
# [18] = 113.7 µg/ml, genetic background: Δrob
# [19] = 113.7 µg/ml, genetic background: ΔsoxS
# [20] = 227.3 µg/ml, genetic background: wild type
# [21] = 227.3 µg/ml, genetic background: ΔmarA
# [22] = 227.3 µg/ml, genetic background: Δrob
# [23] = 227.3 µg/ml, genetic background: ΔsoxS
smiles,measurement,setting,value
O=c1[nH]c(=O)c2[nH]c(O)nc2[nH]1 [Sodium urate],promoter activity interaction Z-score,[1]; [8],0.0607 ± 0.068
same,promoter activity interaction Z-score,[1]; [9],-0.691 ± 0.25
same,promoter activity interaction Z-score,[1]; [10],0.112 ± 0.14
same,promoter activity interaction Z-score,[1]; [11],-0.119 ± 0.36
same,promoter activity interaction Z-score,[1]; [12],0.0108 ± 0.15
same,promoter activity interaction Z-score,[1]; [13],-1.36 ± 0.16
same,promoter activity interaction Z-score,[1]; [14],0.00464 ± 0.19
same,promoter activity interaction Z-score,[1]; [15],-0.118 ± 0.35
same,promoter activity interaction Z-score,[1]; [16],0.121 ± 0.12
same,promoter activity interaction Z-score,[1]; [17],-1.18 ± 0.34
same,promoter activity interaction Z-score,[1]; [18],-0.0273 ± 0.041
same,promoter activity interaction Z-score,[1]; [19],-0.102 ± 0.19
same,promoter activity interaction Z-score,[1]; [20],0.0857 ± 0.087
same,promoter activity interaction Z-score,[1]; [21],-0.114 ± 0.23
same,promoter activity interaction Z-score,[1]; [22],0.315 ± 0.14
same,promoter activity interaction Z-score,[1]; [23],-0.127 ± 0.56
same,promoter activity interaction Z-score,[2]; [8],-0.098 ± 0.014
same,promoter activity interaction Z-score,[2]; [9],-0.367 ± 0.46
same,promoter activity interaction Z-score,[2]; [10],-0.0815 ± 0.3
same,promoter activity interaction Z-score,[2]; [11],-0.136 ± 0.38
same,promoter activity interaction Z-score,[2]; [12],-0.215 ± 0.019
same,promoter activity interaction Z-score,[2]; [13],-0.183 ± 0.45
same,promoter activity interaction Z-score,[2]; [14],-0.209 ± 0.11
same,promoter activity interaction Z-score,[2]; [15],-0.198 ± 0.26
same,promoter activity interaction Z-score,[2]; [16],0.0146 ± 0.11
same,promoter activity interaction Z-score,[2]; [17],-0.285 ± 0.48
same,promoter activity interaction Z-score,[2]; [18],-0.227 ± 0.062
same,promoter activity interaction Z-score,[2]; [19],-0.19 ± 0.33
same,promoter activity interaction Z-score,[2]; [20],-0.107 ± 0.15
same,promoter activity interaction Z-score,[2]; [21],0.16 ± 0.43
same,promoter activity interaction Z-score,[2]; [22],-0.0974 ± 0.043
same,promoter activity interaction Z-score,[2]; [23],-0.0308 ± 0.28
same,promoter activity interaction Z-score,[3]; [8],0.0581 ± 0.23
same,promoter activity interaction Z-score,[3]; [9],-0.118 ± 0.23
same,promoter activity interaction Z-score,[3]; [10],-0.0289 ± 0.19
same,promoter activity interaction Z-score,[3]; [11],0.0526 ± 0.22
same,promoter activity interaction Z-score,[3]; [12],0.0725 ± 0.02
same,promoter activity interaction Z-score,[3]; [13],-0.0713 ± 0.39
same,promoter activity interaction Z-score,[3]; [14],0.0271 ± 0.23
same,promoter activity interaction Z-score,[3]; [15],0.0688 ± 0.17
same,promoter activity interaction Z-score,[3]; [16],0.114 ± 0.09
same,promoter activity interaction Z-score,[3]; [17],-0.218 ± 0.078
same,promoter activity interaction Z-score,[3]; [18],-0.082 ± 0.13
same,promoter activity interaction Z-score,[3]; [19],0.0891 ± 0.29
same,promoter activity interaction Z-score,[3]; [20],0.0879 ± 0.087
same,promoter activity interaction Z-score,[3]; [21],-0.0859 ± 0.057
same,promoter activity interaction Z-score,[3]; [22],-0.12 ± 0.13
same,promoter activity interaction Z-score,[3]; [23],-0.223 ± 0.39
same,promoter activity interaction Z-score,[4]; [8],-0.0285 ± 0.013
same,promoter activity interaction Z-score,[4]; [9],-0.27 ± 0.27
same,promoter activity interaction Z-score,[4]; [10],-0.245 ± 0.31
same,promoter activity interaction Z-score,[4]; [11],0.0289 ± 0.054
same,promoter activity interaction Z-score,[4]; [12],0.162 ± 0.082
same,promoter activity interaction Z-score,[4]; [13],-0.186 ± 0.1
same,promoter activity interaction Z-score,[4]; [14],-0.168 ± 0.14
same,promoter activity interaction Z-score,[4]; [15],0.253 ± 0.42
same,promoter activity interaction Z-score,[4]; [16],0.31 ± 0.34
same,promoter activity interaction Z-score,[4]; [17],-0.874 ± 0.12
same,promoter activity interaction Z-score,[4]; [18],-0.0944 ± 0.13
same,promoter activity interaction Z-score,[4]; [19],0.241 ± 0.093
same,promoter activity interaction Z-score,[4]; [20],0.726 ± 0.41
same,promoter activity interaction Z-score,[4]; [21],0.504 ± 0.044
same,promoter activity interaction Z-score,[4]; [22],0.739 ± 0.45
same,promoter activity interaction Z-score,[4]; [23],0.654 ± 0.45
same,promoter activity interaction Z-score,[5]; [8],0.189 ± 0.027
same,promoter activity interaction Z-score,[5]; [9],-0.944 ± 0.38
same,promoter activity interaction Z-score,[5]; [10],-0.184 ± 0.64
same,promoter activity interaction Z-score,[5]; [11],0.198 ± 0.34
same,promoter activity interaction Z-score,[5]; [12],0.19 ± 0.1
same,promoter activity interaction Z-score,[5]; [13],-0.157 ± 0.22
same,promoter activity interaction Z-score,[5]; [14],0.189 ± 0.29
same,promoter activity interaction Z-score,[5]; [15],0.0419 ± 0.49
same,promoter activity interaction Z-score,[5]; [16],0.246 ± 0.37
same,promoter activity interaction Z-score,[5]; [17],-1.37 ± 0.15
same,promoter activity interaction Z-score,[5]; [18],-0.253 ± 0.052
same,promoter activity interaction Z-score,[5]; [19],-0.163 ± 0.39
same,promoter activity interaction Z-score,[5]; [20],0.613 ± 0.94
same,promoter activity interaction Z-score,[5]; [21],0.235 ± 0.099
same,promoter activity interaction Z-score,[5]; [22],0.286 ± 0.0035
same,promoter activity interaction Z-score,[5]; [23],1.01 ± 0.33
same,promoter activity interaction Z-score,[6]; [8],0.0961 ± 0.26
same,promoter activity interaction Z-score,[6]; [9],-0.0522 ± 0.15
same,promoter activity interaction Z-score,[6]; [10],0.0395 ± 0.24
same,promoter activity interaction Z-score,[6]; [11],-0.0315 ± 0.002
same,promoter activity interaction Z-score,[6]; [12],-0.0307 ± 0.019
same,promoter activity interaction Z-score,[6]; [13],-0.0796 ± 0.096
same,promoter activity interaction Z-score,[6]; [14],0.0954 ± 0.4
same,promoter activity interaction Z-score,[6]; [15],-0.135 ± 0.051
same,promoter activity interaction Z-score,[6]; [16],0.0999 ± 0.14
same,promoter activity interaction Z-score,[6]; [17],-0.0884 ± 0.18
same,promoter activity interaction Z-score,[6]; [18],-0.00479 ± 0.23
same,promoter activity interaction Z-score,[6]; [19],0.0412 ± 0.16
same,promoter activity interaction Z-score,[6]; [20],-0.0463 ± 0.28
same,promoter activity interaction Z-score,[6]; [21],-0.0252 ± 0.33
same,promoter activity interaction Z-score,[6]; [22],0.122 ± 0.45
same,promoter activity interaction Z-score,[6]; [23],-0.094 ± 0.097
same,promoter activity interaction Z-score,[7]; [8],0.639 ± 0.76
same,promoter activity interaction Z-score,[7]; [9],0.214 ± 0.76
same,promoter activity interaction Z-score,[7]; [10],-0.337 ± 0.13
same,promoter activity interaction Z-score,[7]; [11],0.0334 ± 0.15
same,promoter activity interaction Z-score,[7]; [12],-0.365 ± 0.23
same,promoter activity interaction Z-score,[7]; [13],-0.26 ± 0.17
same,promoter activity interaction Z-score,[7]; [14],0.0782 ± 0.61
same,promoter activity interaction Z-score,[7]; [15],-0.0978 ± 0.24
same,promoter activity interaction Z-score,[7]; [16],-0.0784 ± 0.044
same,promoter activity interaction Z-score,[7]; [17],-0.877 ± 0.12
same,promoter activity interaction Z-score,[7]; [18],-0.397 ± 1.1
same,promoter activity interaction Z-score,[7]; [19],0.132 ± 0.047
same,promoter activity interaction Z-score,[7]; [20],-0.0307 ± 0.037
same,promoter activity interaction Z-score,[7]; [21],-0.7 ± 0.17
same,promoter activity interaction Z-score,[7]; [22],1.21 ± 1.3
same,promoter activity interaction Z-score,[7]; [23],-0.0415 ± 0.19
